Laboratory results taken from paper PMC12670160, “A drug-repurposing screen of FDA- and EMA-approved drugs identifies two NF-κB inhibitors active against eumycetoma” (Journal of Antimicrobial Chemotherapy, 2025).
Structures can show the parent of a compound that is named as a salt. Where two headings read alike, the source gives them in different places. The whole screen tested about 5,300 compounds, of which about 130 (2.5%) showed an effect of 50% or more. The sample holds strong results, similar compounds and a random draw of the others, so the mix is not that of the screen.

Tested on: M. mycetomatis strain mm55
Details: primary screen, metabolic activity vs growth control, 96 h, 2 µM, inhibitor

Row | SMILES | % viability | % viability (Madurella mycetomatis metabolic activity at 2µM (%))
1 | O=C(NCc1cccc(O)c1)Nc1nc(-c2ccncc2)cs1 [ONC0002554, srpin340] | – | 81.94%
2 | CCNCC(O)c1cccc(O)c1 (centres unmarked) [ONC0003685] | 42.26% | –
3 | FC(F)(F)c1ccc(CNc2ccc(Cc3c[nH]c4ncccc34)cn2)cc1 [ONC0002656, plx647] | 82.24% | –
4 | CC(C(=O)O)c1ccc2c(c1)Cc1ccccc1-2 (centres unmarked) [ONC0003773, cicloprofen] | 135.8% | –
5 | Clc1ccc(C(Cn2ccnc2)OCc2ccc(Sc3ccccc3)cc2)c(Cl)c1 (centres unmarked) [ONC0004926, fenticonazole nitrate] | 131.8% | –
6 | COc1cc(CC2NCCc3cc(O)c(O)cc32)cc(OC)c1OC (stereo not drawn) [ONC0002165, trimethoquinol] | 66.75% | –
7 | Oc1cccc(Nc2ccc(Nc3cccc(O)c3)nn2)c1 [ONC0002962, 363hydroxyphenylaminopyridazin3ylaminophenol] | 67.52% | –
8 | O=C1C2CC=CCC2C(=O)N1SC(Cl)(Cl)Cl (centres unmarked) [ONC0003351, captan] | 76.61% | –
9 | CC1=NN(c2ccc(C)c(C)c2)C(=O)/C1=N/Nc1cccc(-c2cccc(C(=O)O)c2)c1O [ONC0004936, eltrombopag olamine] | 85.22% | –
10 | CC(C)NC(=O)COc1cccc(-c2nc(Nc3ccc4[nH]ncc4c3)c3ccccc3n2)c1 [ONC0001882, slx2119] | 46.69% | –
11 | C[S+]([O-])CCCCN=C=S (stereo not drawn) [ONC0003262, sulforaphane] | 49.62% | –
12 | C=CCN(C)CCCCCCOc1ccc(C(=O)c2ccc(Br)cc2)c(F)c1 [ONC0001825, ro 488071 fumarate] | 29.93% | –
13 | N=C(N)NCCC[C@@H](N)C(=O)O [ONC0004802, larginine hcl] | 91.52% | –
14 | Cc1ccc(-c2ccc(C)cn2)nc1 [ONC0002143, abametapir] | 65.91% | –
15 | C[C@@H](c1nc(-c2ccc(C#N)cc2)cs1)[C@](O)(Cn1cncn1)c1ccc(F)cc1F [Ravuconazole] | 0.9972% | –
16 | OC[C@H]1OC(O)C[C@@H](O)[C@@H]1O (mixture of isomers) [ONC0003476, 2deoxyglucose] | 78.39% | –
17 | COC(=O)N[C@H](C(=O)N1CC2(CC2)C[C@H]1c1ncc(-c2ccc3c(c2)C(F)(F)c2cc(-c4ccc5nc([C@@H]6[C@H]7CC[C@H](C7)N6C(=O)[C@@H](NC(=O)OC)C(C)C)[nH]c5c4)ccc2-3)[nH]1)C(C)C [ONC0001967, ledipasvir] | 73.81% | –
18 | COC[C@H](NC(=O)c1cnc(C)s1)C(=O)N[C@@H](COC)C(=O)N[C@@H](Cc1ccccc1)C(=O)C1(C)CO1 (stereo partly drawn) [ONC0004389, oprozomib onx 0912] | 101.4% | –
19 | Cc1ccc2c(c1CCC(=O)O)CC[C@@H](NS(=O)(=O)c1ccc(Cl)cc1)C2 [ONC0001303, terutroban] | 45.19% | –
20 | COc1ccc(CCCOC(Cn2ccnc2)c2ccc(OC)cc2)cc1 (centres unmarked) [ONC0000065, skf96365] | 143.6% | –
21 | CN(C)C/C=C/C(=O)Nc1cccc(C(=O)Nc2cccc(Nc3ncc(Cl)c(-c4c[nH]c5ccccc45)n3)c2)c1 [ONC0002061, thz2] | 66.57% | –
22 | O=C(O)Cc1ccc(CCNS(=O)(=O)c2ccc(Cl)cc2)cc1 [ONC0002194, daltroban] | 74.66% | –
23 | CCCCCCCNS(=O)(=O)c1cccc2c(Cl)cccc12 [ONC0003431, sc10] | 68.77% | –
